This is a sample that favours compounds with a hit; in the whole collection about 1.2% have one here.
TSG101-PTAP inh: blocks PTAP/TSG101 interaction to inhibit HIV-1 budding; Q99816; Fluorescence polarization, FITC-PTAP peptide / Tsg101 binding; Potency, µM (doses to about 115 µM), inactives show top-dose activity change, negative = inhibition, actives largely listed as inhibitors; 340,000 tested, under 10 active; AID 493005; active means well fitted inhibition curve with a large enough effect in the main read-out, with a control signal flat, not every such curve was filed as active; inconclusive means small, poorly fitted or top-dose-only effect, or effect the other way, or a change in a side signal; inactive means no such curve, though single readings can be large or run the other way; further: potency means the concentration at half of the fitted maximal effect; % of control where 0% means no effect
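Fluorescence anisotropy tracks displacement of a FITC-tagged PTAP peptide (50 nM) from the Tsg101 binding domain (10 uM), following a 20 min room-temperature incubation at pH 7.5.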
S-ASM inh: inhibitors of human secretory acid sphingomyelinase | P17405 | placental ASM, HMU-PC fluorogenic substrate, 60 min | Potency, µM (titrated, usually from 57.5 µM), without a hit: at the top dose activity change, negative = inhibition, hits mostly inhibitors | 340,000 tested, 0.006% active; further: potency means the concentration at half of the fitted maximal effect
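Fluorogenic HMU-PC substrate (9 uM final) is turned over by placental ASM in 60 min at 37 C after a 10 min compound preincubation. Reaction ended by alkaline stop (pH 10), with fluorescence read at 386/447 nm.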
BRCA1 expr up: BRCA1 expression activation | MCF7-BRCA1-FFLuc reporter, luminescence, 48 h; response scale: scaled: vehicle 0%, 10 µM genistein 100% | Potency, µM (series often up to 46.1 µM), for the others: top-dose activation, hits mostly activators | 380,000 tested, 1.1% active | AID 624202; further: potency means the concentration at half of the fitted maximal effect; nearly all actives have a fitted effect of over 80% in size
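Activators of BRCA1 expression were detected as increased firefly luciferase luminescence in engineered MCF7 cells after 48 h compound incubation. Signals were scaled to genistein 10 microM as full activation.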
TSHR antag: antagonists of human thyroid stimulating hormone receptor; 330,000 tested, 0.2% active; P16473; activity change, negative = inhibition, % at 11.5 µM; TSHR-expressing cells, TSH-stimulated cAMP HTRF, 2 h; active compounds read low;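 active means activity change below a set negative limit, meaning inhibition stronger than a set level, cut at about -70% in these data; inconclusive means activity change between two set negative limits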; further: on the % scale 0 is the no-effect control and ±100 the full control effect
Target sequence (P16473 whole entry, looked up): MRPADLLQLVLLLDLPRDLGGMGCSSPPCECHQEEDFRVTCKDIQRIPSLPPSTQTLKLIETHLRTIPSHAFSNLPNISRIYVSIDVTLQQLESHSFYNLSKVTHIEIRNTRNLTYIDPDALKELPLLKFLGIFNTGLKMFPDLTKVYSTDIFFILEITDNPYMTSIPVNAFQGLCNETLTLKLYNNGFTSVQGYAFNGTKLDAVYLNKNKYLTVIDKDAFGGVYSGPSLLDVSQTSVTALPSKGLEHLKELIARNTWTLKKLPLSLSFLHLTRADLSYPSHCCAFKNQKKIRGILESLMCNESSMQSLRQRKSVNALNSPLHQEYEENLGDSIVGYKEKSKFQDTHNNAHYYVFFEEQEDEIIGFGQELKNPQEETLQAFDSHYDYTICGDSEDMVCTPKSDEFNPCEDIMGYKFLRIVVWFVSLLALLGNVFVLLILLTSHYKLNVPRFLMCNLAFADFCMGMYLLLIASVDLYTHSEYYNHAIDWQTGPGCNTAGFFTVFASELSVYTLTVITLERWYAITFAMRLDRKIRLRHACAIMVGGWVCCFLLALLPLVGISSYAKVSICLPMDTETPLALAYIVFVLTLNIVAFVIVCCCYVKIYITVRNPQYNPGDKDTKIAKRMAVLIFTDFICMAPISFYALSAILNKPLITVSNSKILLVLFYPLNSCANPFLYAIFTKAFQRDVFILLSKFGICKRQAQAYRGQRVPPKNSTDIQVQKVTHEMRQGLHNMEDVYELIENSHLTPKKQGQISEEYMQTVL
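Antagonism was scored as loss of TSH-driven cAMP in TSHR cells, stimulated with 4nM TSH (EC80) for 2 hours at 37 deg C and detected by homogeneous HTRF competition immunoassay.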
Apoferritin bind: binds horse apoferritin like a general anesthetic; P02791; apoferritin/1-aminoanthracene competitive binding, fluorescence; Potency, µM (titrated, usually from 77.5 µM), for inactives: at the highest dose activity change, negative = displacement, usual class: inhibitors; 350,000 tested, 0.074% active; AID 485281; further: potency means the concentration at half of the fitted maximal effect; on the % scale 0 is the no-effect control and ±100 the full control effect; nearly all actives have a fitted effect of over 20% in size
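Probe: 1-aminoanthracene (50% saturated, PBS). Protein: horse-spleen apoferritin, 10 uM. Incubation: 10 min, room temperature. Detection: 380 nm excitation, 535 nm emission. Analysis: normalized response, four-parameter Hill.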
Numbers without * were called inactive; ? = inconclusive; · = not tested or not shown. Unless noted, the call rests on the fitted dose curve; in most records, active means well fitted curve in the direction sought with a large enough effect; inconclusive means small, poorly fitted or top-dose-only effect, or another doubt; inactive means no such curve, though single readings can be large; an effect the other way counts as inactive or inconclusive.

SMILES	TSG101-PTAP inh	S-ASM inh	BRCA1 expr up	TSHR antag	Apoferritin bind
CCOC(=O)C1=C(C)NC2=C(C(=O)C(C(=O)OCC)C(c3ccco3)C2)C1c1ccccc1C (stereo not given)	·	·	-53.7%	·	·
COc1ccc2c(c1)c(C(=O)CN(C)C)c(C)n2C	·	·	19.1%	·	·
CC1(C)CCC(c2ccc(Cl)cc2)=C(CN2CCN(c3ccc(C(=O)NS(=O)(=O)c4ccc(N[C@H](CCN5CCOCC5)CSc5ccccc5)c(S(=O)(=O)C(F)(F)F)c4)cc3)CC2)C1	·	·	-38.1%	·	·
O=C1CC[C@@H](C(=O)N[C@@H](Cc2cnc[nH]2)C(=O)N[C@@H](Cc2c[nH]c3ccccc23)C(=O)N[C@@H](CO)C(=O)N[C@@H](Cc2ccc(O)cc2)C(=O)O)N1	·	·	·	·	-3.5%
Cc1ccc(/C=N/NC(=O)c2ccccn2)o1	-0.5%	14.8%	11.2µM*	0.9	-4.7%
CC(C)c1ccc(Nc2n[nH]c(=S)s2)cc1	·	·	2.51µM*	·	·
O=C(CSc1nc2ccccc2s1)N1c2ccccc2Sc2ccc(Cl)cc21	0.7%	-2.1%	-35.5%	-7.3	2.5%
Oc1c(Cl)cc(Cl)cc1Sc1cc(Cl)cc(Cl)c1O	·	·	·	-92.3*	?
CNc1ncc(C(=O)c2ccc(Cl)c(Cl)c2)s1	0.0%	-2.7%	?	0.5	?
CCCNC(=O)c1noc2c1CCc1ccccc1-2	-4.8%	1.9%	47.6%	-14.1	7.6%
COc1ccccc1/C=C/C=N/n1c(-c2ccccn2)n[nH]c1=S	0.5%	-0.2%	11.2µM*	2.2	3.0%
CN(CCC#N)c1ccc(/C=C/c2ccnc3ccccc23)cc1	·	·	-7.4%	·	·
CCOc1ccc(NC(=O)COC(=O)c2ccccc2OCC(=O)N(C)C)cc1	·	·	24.9%	·	·
O=C(O)c1ccccc1Nc1ccc([N+](=O)[O-])cc1	-0.5%	-0.3%	12.6µM*	-1.9	-13.3%
Cc1cc(-c2ccc(F)cc2)nc2cc(C(N)=O)nn12	5.5%	63.2%	0.0%	12.7	17.9%
CC[C@H](C)[C@H](N)C(=O)N[C@@H](CCCNC(=N)N)C(=O)N[C@@H](CCC(N)=O)C(=O)NCC(=O)N1CCC[C@H]1C(=O)N[C@@H](CCCCN)C(=O)N[C@@H](CCC(=O)O)C(=O)N1CCC[C@H]1C(=O)N[C@@H](Cc1ccccc1)C(=O)N[C@@H](CCCNC(=N)N)C(=O)N[C@@H](CC(=O)O)C(=O)N[C@@H](Cc1ccc(O)cc1)C(=O)N[C@H](C(=O)N[C@@H](CC(=O)O)C(=O)N[C@@H](CCCNC(=N)N)C(=O)N[C@@H](Cc1ccccc1)C(=O)N[C@@H](Cc1ccc(O)cc1)C(=O)N[C@@H](CCCCN)C(=O)N[C@H](C(=O)N[C@@H](CC(C)C)C(=O)O)[C@@H](C)O)C(C)C	·	·	·	·	-0.5%
Cc1cnc(C(=O)Nc2ccccc2-n2cccc2)cn1	-3.6%	2.9%	-36.7%	8.0	2.0%
Cc1ccc(C(=O)NCCc2c[nH]c3ccccc23)s1	-3.1%	2.1%	3.16µM*	-1.1	-17.5%
O=C(COc1ccc(Cl)cc1Cl)NC(=O)NC1CCCC1	-10.7%	0.1%	3.98µM*	-2.5	·
CC(=O)Nc1cc([N+](=O)[O-])cc(NC(C)=O)c1NC(C)=O	·	·	0.0%	·	·
O=C(c1cc2cc(Cl)ccc2o1)N1CCCCCC1	-0.4%	2.2%	?	-20.4	·
Cc1ccc(-c2noc(C3CCCN(C(=O)c4ccccc4)C3)n2)o1 (stereo not given)	-4.8%	2.4%	10µM*	-1.6	-3.0%
COc1ccc(NC(=O)CN2CCCCC2)c([N+](=O)[O-])c1	-8.0%	-4.1%	10µM*	15.5	-4.2%

Screening data (PubChem BioAssay)
